# Source: the supplement of paper PMC6555819
# System: PPARa:RXRa (NR concentration 270 nM, RXRa partner concentration 90 nM)
# Assay: PBM binding z-score (relative to random genomic background probes); higher = stronger binding; sequences stand for … in GC…GCGATTGACAGCGTAGAATGAAGG
# In short: (§1)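 Scanned fluorescence from custom Agilent 4×180K protein-binding microarrays was regression-normalized. Binding z-scores use random background probes as reference. Ligand-free nuclear receptor dimers were incubated on the arrays for 1 h and detected with antibodies against each partner (one per run).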
row,Sequence,PBM binding z-score
1,CTATGTAGGGTAAGGGGGTCATTCAGTTTGAAAG,6.11
2,TCGAGAAGGTTACGGGGGCATTCAGGGATGAAGA,5.32
3,TCGAGTAGGTTACGGGGGTATTCAGGGATGAAGA,3.45
4,CCGAGTAGGTTACGAGGGGGCATTTAGTGCGAAT,3.54
5,TCGAGTAGGTTACAGGGGCATTCAGGGATGAAGA,2.44
6,CCGAGTAGGTTACGACGGGGCATTCAGTGCGAAT,1.36
7,CCGAGTAGGTTACGAGGGGGCATGCAGTGCGAAT,3.35
8,CTATGCAGGTTAAGGGGGTCATTCAGTTTGAAAG,5.63
9,TCGAGTAGGGTACGGGGGCATTCAGGGATGAAGA,3.09
10,CCGAGTAGGTTACGAGCGGGCATTCAGTGCGAAT,0.9
11,CCGAGTAGGTTACGAGGGGGCCTTCAGTGCGAAT,2.44
12,TCGAGTAGGTTAGGGGGGCATTCAGGGATGAAGA,3.3
13,CTATGTAGGTTAAGGGGTTCATTCAGTTTGAAAG,4.75
14,CTATGTAGGTTAAGGGGGTCAATCAGTTTGAAAG,5.86
15,CCGAGTAGGTTACGAGGGGGCATTCACTGCGAAT,3.49
16,TCGAGTAGGTTACGGGGGCATTCCGGGATGAAGA,4.29
17,CTATGTAGTTTAAGGGGGTCATTCAGTTTGAAAG,5.3
18,CCGAGTAGGTTACGAGGGGGCAATCAGTGCGAAT,3.34
19,CTAGGTAGGTTAAGGGGGTCATTCAGTTTGAAAG,5.56
20,CTATGTATGTTAAGGGGGTCATTCAGTTTGAAAG,5.68

row,Sequence,PBM binding z-score
1,CCGAGTAGATTACGAGGGGGCATTCAGTGCGAAT,1.75
2,CCGAGTAGGTTACGAGGGGGCACTCAGTGCGAAT,3.35
3,CCGAGTAGGTTGCGAGGGGGCATTCAGTGCGAAT,2.73
4,TCGAGTTGGTTACGGGGGCATTCAGGGATGAAGA,2.89
5,CTACGTAGGTTAAGGGGGTCATTCAGTTTGAAAG,5.67
6,CTTTGTAGGTTAAGGGGGTCATTCAGTTTGAAAG,6.06
7,CTATGTAGGTTAAGGGGGTCATTAAGTTTGAAAG,6
8,TCGAGTAGGTTACGGTGGCATTCAGGGATGAAGA,1.81
9,CTATGTAGGTTAAGGGGCTCATTCAGTTTGAAAG,4.02
10,TCGAATAGGTTACGGGGGCATTCAGGGATGAAGA,5.11
11,CTATGTAGGTTAAGGGGATCATTCAGTTTGAAAG,3.77
12,CCGAGTAGGTTATGAGGGGGCATTCAGTGCGAAT,3.29
13,CAGAGTAGGTTACGAGGGGGCATTCAGTGCGAAT,3.54
14,CCGAGTAGGTTACGAGGCGGCATTCAGTGCGAAT,1.06
15,CTATGTAGGTTAAGTGGGTCATTCAGTTTGAAAG,4.58
16,TCGAGTAAGTTACGGGGGCATTCAGGGATGAAGA,2.64
17,TCGAGTAGGTTACGGGGGCATTAAGGGATGAAGA,4.16
18,CTATGTAGGTTAAGGGGGTCATCCAGTTTGAAAG,6.19
19,TCGAGTAGTTTACGGGGGCATTCAGGGATGAAGA,2.69

# System: PPARg:RXRa (NR concentration 180 nM, RXRa partner concentration 90 nM)
# Assay: as above
# In short: as §1
row,Sequence,PBM binding z-score
1,CTATGTAGGGTAAGGGGGTCATTCAGTTTGAAAG,8.15
2,TCGAGAAGGTTACGGGGGCATTCAGGGATGAAGA,6.1
3,TCGAGTAGGTTACGGGGGTATTCAGGGATGAAGA,4.49
4,CCGAGTAGGTTACGAGGGGGCATTTAGTGCGAAT,1.87
5,TCGAGTAGGTTACAGGGGCATTCAGGGATGAAGA,2.7
6,CCGAGTAGGTTACGACGGGGCATTCAGTGCGAAT,0.995
7,CCGAGTAGGTTACGAGGGGGCATGCAGTGCGAAT,2.46
8,CTATGCAGGTTAAGGGGGTCATTCAGTTTGAAAG,5.77
9,TCGAGTAGGGTACGGGGGCATTCAGGGATGAAGA,4.1
10,CCGAGTAGGTTACGAGCGGGCATTCAGTGCGAAT,0.617
11,CCGAGTAGGTTACGAGGGGGCCTTCAGTGCGAAT,1.5
12,TCGAGTAGGTTAGGGGGGCATTCAGGGATGAAGA,5.66
13,CTATGTAGGTTAAGGGGTTCATTCAGTTTGAAAG,7.11
14,CTATGTAGGTTAAGGGGGTCAATCAGTTTGAAAG,8.09
15,CCGAGTAGGTTACGAGGGGGCATTCACTGCGAAT,2.33
16,TCGAGTAGGTTACGGGGGCATTCCGGGATGAAGA,5.89
17,CTATGTAGTTTAAGGGGGTCATTCAGTTTGAAAG,4.03
18,CCGAGTAGGTTACGAGGGGGCAATCAGTGCGAAT,2.49
19,CTAGGTAGGTTAAGGGGGTCATTCAGTTTGAAAG,6.17
20,CTATGTATGTTAAGGGGGTCATTCAGTTTGAAAG,5.43

row,Sequence,PBM binding z-score
1,CCGAGTAGATTACGAGGGGGCATTCAGTGCGAAT,0.167
2,CCGAGTAGGTTACGAGGGGGCACTCAGTGCGAAT,2.36
3,CCGAGTAGGTTGCGAGGGGGCATTCAGTGCGAAT,0.173
4,TCGAGTTGGTTACGGGGGCATTCAGGGATGAAGA,1.84
5,CTACGTAGGTTAAGGGGGTCATTCAGTTTGAAAG,4.41
6,CTTTGTAGGTTAAGGGGGTCATTCAGTTTGAAAG,7.86
7,CTATGTAGGTTAAGGGGGTCATTAAGTTTGAAAG,8.78
8,TCGAGTAGGTTACGGTGGCATTCAGGGATGAAGA,1.73
9,CTATGTAGGTTAAGGGGCTCATTCAGTTTGAAAG,6.99
10,TCGAATAGGTTACGGGGGCATTCAGGGATGAAGA,5.71
11,CTATGTAGGTTAAGGGGATCATTCAGTTTGAAAG,5.97
12,CCGAGTAGGTTATGAGGGGGCATTCAGTGCGAAT,1.69
13,CAGAGTAGGTTACGAGGGGGCATTCAGTGCGAAT,3.69
14,CCGAGTAGGTTACGAGGCGGCATTCAGTGCGAAT,0.984
15,CTATGTAGGTTAAGTGGGTCATTCAGTTTGAAAG,5.98
16,TCGAGTAAGTTACGGGGGCATTCAGGGATGAAGA,1.06
17,TCGAGTAGGTTACGGGGGCATTAAGGGATGAAGA,6.03
18,CTATGTAGGTTAAGGGGGTCATCCAGTTTGAAAG,8.53
19,TCGAGTAGTTTACGGGGGCATTCAGGGATGAAGA,1.11
